What all share (conditions): mRNA level, 48 h; actives raise or lower the signal
Read-out in experiment [1]: Broad substrate specificity ATP-binding cassette transporter ABCG2 (Homo sapiens) (UniProt Q9UNQ0)
The experiment can be described thus: LTEA_HepaRG_ABCG2: Life Technologies and Expression Analysis (LTEA) Assay for ABC Transporter (ABCG2) using HepaRG (AID 2283465). The method in brief:
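ABCG2 transcript was quantified by TaqMan qRT-PCR against three housekeeping genes in HepaRG cells. Cells were treated in duplicate for 48 h across an 8-point half-log series up to 100 uM, with 0.5% DMSO vehicle. Gain or loss versus DMSO was fit.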

Read-out in experiment [2]: ATP-citrate lyase (ACLY), ACLY (gene 47)
The experiment can be described thus: LTEA_HepaRG_ACLY: Life Technologies and Expression Analysis (LTEA) Assay for ATP-citrate lyase (ACLY) using HepaRG (AID 2283466). The procedure, abridged: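 ACLY mRNA quantified by qRT-PCR on Fluidigm arrays against three housekeeping genes, after 48 h chemical treatment of HepaRG cells (top concentration 100 uM, half-log steps, 0.5% DMSO vehicle). Up- or down-regulation fitted relative to DMSO.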

Read-out in experiment [3]: Peroxisomal acyl-coenzyme A oxidase 1 (ACOX1) gene, ACOX1 (gene 51)
Kind of experiment: LTEA_HepaRG_ACOX1: Life Technologies and Expression Analysis (LTEA) Assay for Peroxisomal acyl-coenzyme A oxidase 1 (ACOX1) gene using HepaRG (AID 2283467). The method in brief:
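ACOX1 transcript levels were quantified by TaqMan qRT-PCR against three housekeeping genes after 48 h chemical exposure of differentiated human HepaRG cells. Exposure used eight half-log steps topping at 100 uM, 0.5% DMSO vehicle, in duplicate. Bidirectional curve fits were made relative to DMSO.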

Read-out in experiment [4]: Alkaline Phosphatase, Placental (ALPP) gene, ALPP (gene 250)
Kind of experiment: LTEA_HepaRG_ALPP: Life Technologies and Expression Analysis (LTEA) Assay for Alkaline Phosphatase, Placental (ALPP) gene using HepaRG (AID 2283468).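 As to AC50: differentiated human HepaRG liver cells in serum-free induction medium.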 The method in brief: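 qRT-PCR readout of ALPP mRNA (Fluidigm TaqMan), normalized to ACTB/GAPDH/POLR2A, after 48 h chemical exposure of HepaRG cells; 8-point half-log series, top 100 uM, 0.5% DMSO vehicle. Bidirectional curve fit versus DMSO baseline.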

Read-out in experiment [5]: Bcl-2 (BAD) gene, BAD (gene 572)
The experiment can be described thus: LTEA_HepaRG_BAD: Life Technologies and Expression Analysis (LTEA) Assay for Bcl-2 (BAD) gene using HepaRG (AID 2283469). The method in brief:
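Read-out: qRT-PCR of BAD mRNA, normalized to three housekeeping genes. Human HepaRG cultures got 48 h chemical exposure in 0.5% DMSO, duplicate eight-point half-log series topping at 100 uM. Gain or loss of signal fitted versus DMSO vehicle.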

Read-out in experiment [6]: Bcl-2 (BAX) gene, BAX (gene 581)
Kind of experiment: LTEA_HepaRG_BAX: Life Technologies and Expression Analysis (LTEA) Assay for Bcl-2 (BAX) gene using HepaRG (AID 2283470). The method in brief:
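Cells were thawed, plated for 48 h, moved to serum-free induction medium and dosed for 48 h (highest concentration 100 uM, half-log steps, 0.5% DMSO). Total RNA was then analysed for BAX expression by qRT-PCR.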

Read-out in experiment [7]: adenosine kinase (ADK) gene, ADK (gene 132)
The experiment can be described thus: LTEA_HepaRG_ADK: Life Technologies and Expression Analysis (LTEA) Assay for adenosine kinase (ADK) gene using HepaRG (AID 2283471). The method in brief: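 Read-out is ADK transcript level measured by qRT-PCR and normalised to three housekeeping genes. Cells are human HepaRG, dosed for 48 h at up to 100 uM in 0.5% DMSO. Gain or loss of signal is fitted against DMSO controls.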

Read-out in experiment [8]: Alpha-fetoprotein (AFP) gene, AFP (gene 174)
Kind of experiment: LTEA_HepaRG_AFP: Life Technologies and Expression Analysis (LTEA) Assay for Alpha-fetoprotein (AFP) gene using HepaRG (AID 2283472). The method in brief:
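Chemicals were tested on differentiated HepaRG cells for 48 hours at eight concentrations up to 100 uM, with 0.5% DMSO as vehicle. AFP expression was then quantified by qRT-PCR and analyzed for gain or loss relative to DMSO.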

Read-out in experiment [9]: BCL2L11 (gene 10018)
The experiment can be described thus: LTEA_HepaRG_BCL2L11: Life Technologies and Expression Analysis (LTEA) Assay for Bcl-2 (BCL2L11) gene using HepaRG (AID 2283473). The procedure, abridged:
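HepaRG, 48 h exposure, 8-pt half-log series from 100 uM in 0.5% DMSO, duplicates; qRT-PCR (Fluidigm TaqMan) for BCL2L11, housekeeping-normalized; bidirectional curve fit relative to DMSO baseline.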

Read-out in experiment [10]: Apolipoprotein A-V (APOA5) gene, APOA5 (gene 116519)
Kind of experiment: LTEA_HepaRG_APOA5: Life Technologies and Expression Analysis (LTEA) Assay for Apolipoprotein A-V (APOA5) gene using HepaRG (AID 2283474). The procedure, abridged: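 HepaRG, 48 h chemical exposure in serum-free induction medium, 8-pt half-log series (top 100 uM), 0.5% DMSO vehicle, duplicates. Readout: APOA5 mRNA by qRT-PCR, housekeeping-normalized; bidirectional fit vs DMSO baseline.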

Read-out in experiment [11]: Apoptosis regulator Bcl-2 (Homo sapiens) (UniProt P10415)
The experiment can be described thus: LTEA_HepaRG_BCL2: Life Technologies and Expression Analysis (LTEA) Assay for Bcl-2 gene using HepaRG (AID 2283475). The procedure, abridged:
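Plated human HepaRG cells are exposed to test chemicals for 48 h across eight concentrations from 100 uM downward in half-log steps (0.5% DMSO). BCL2 expression is then measured by qRT-PCR with housekeeping normalisation and fitted bidirectionally against vehicle.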

Read-out in experiment [12]: Caspase-3 (Homo sapiens) (UniProt P42574)
The experiment can be described thus: LTEA_HepaRG_CASP3: Life Technologies and Expression Analysis (LTEA) Assay for cysteine-aspartic acid protease (CASP3) using HepaRG (AID 2283477). The method in brief:
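HepaRG, 48 h exposure, 8 conc. (top 100 uM, half-log steps, duplicate), 0.5% DMSO vehicle; qRT-PCR of CASP3 transcript, housekeeping-normalised (ACTB/GAPDH/POLR2A); bidirectional curve fit vs DMSO baseline.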

Read-out in experiment [13]: Cytochrome P450 (CYP24A1), CYP24A1 (gene 1591)
Kind of experiment: LTEA_HepaRG_CYP24A1: Life Technologies and Expression Analysis (LTEA) Assay for Cytochrome P450 (CYP24A1) using HepaRG (AID 2283478). The procedure, abridged:
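qRT-PCR read-out: CYP24A1 transcript levels normalized to three housekeeping genes, bidirectional curve fits against 0.5% DMSO baseline. Human HepaRG cells treated 48 h with chemicals at eight concentrations from 100 uM in half-log steps.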

Read-out in experiment [14]: Cytochrome P450 (CYP1A2), CYP1A2 (gene 1544)
Kind of experiment: LTEA_HepaRG_CYP1A2: Life Technologies and Expression Analysis (LTEA) Assay for Cytochrome P450 (CYP1A2) using HepaRG (AID 2283479). The procedure, abridged: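 HepaRG, 48 h exposure, top 100 uM, half-log 8-pt, 0.5% DMSO vehicle, duplicates. Readout: TaqMan qRT-PCR of CYP1A2 mRNA, housekeeping-normalized (ACTB/GAPDH/POLR2A). Gain/loss fit relative to DMSO baseline.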

Read-out in experiment [15]: Cytochrome P450 (CYP2B6), CYP2B6 (gene 1555)
Kind of experiment: LTEA_HepaRG_CYP2B6: Life Technologies and Expression Analysis (LTEA) Assay for Cytochrome P450 (CYP2B6) using HepaRG (AID 2283481). The procedure, abridged:
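Read-out is CYP2B6 mRNA by TaqMan qRT-PCR, normalized to three housekeeping genes and fitted bidirectionally against 0.5% DMSO baseline. Human HepaRG cells received test chemicals for 48 h, top concentration 100 uM, half-log dilutions.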

Read-out in experiment [16]: Cytochrome P450 2C19 (Homo sapiens) (UniProt P33261)
The experiment can be described thus: LTEA_HepaRG_CYP2C19: Life Technologies and Expression Analysis (LTEA) Assay for CYP2C19 using HepaRG (AID 2283482). The procedure, abridged:
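HepaRG, 48 h chemical exposure, 8-pt half-log series from 100 uM in 0.5% DMSO, duplicates. Readout: CYP2C19 mRNA by TaqMan qRT-PCR, housekeeping-normalized. Bidirectional fit vs DMSO baseline; phenobarbital 1mM as induction control.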

Read-out in experiment [17]: CYP2C8 (gene 1558)
Kind of experiment: LTEA_HepaRG_CYP2C8: Life Technologies and Expression Analysis (LTEA) Assay for CYP2C8 using HepaRG (AID 2283483). The method in brief: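 CYP2C8 expression measured by TaqMan qRT-PCR and normalized to three housekeeping genes. HepaRG cultures were treated for 48 h with an eight-point half-log series topping at 100 uM, vehicle 0.5% DMSO, duplicates; fitted both directions against DMSO.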

Read-out in experiment [18]: cysteine-aspartic acid protease (CASP8), CASP8 (gene 841)
Kind of experiment: LTEA_HepaRG_CASP8: Life Technologies and Expression Analysis (LTEA) Assay for cysteine-aspartic acid protease (CASP8) using HepaRG (AID 2283480). The procedure, abridged: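 CASP8 transcript measured by TaqMan qRT-PCR with ACTB/GAPDH/POLR2A normalization, after 48 h chemical exposure of HepaRG cells in serum-free induction medium. Eight concentrations, top 100 uM, half-log steps, 0.5% DMSO vehicle; fits in both directions versus DMSO.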

Activity calls are given as the source filed them. The calls were made as follows: active = hit-call score of the fitted dose curve at least 0.9, where 1 is the maximum; inactive = score below 0.9.

Chain of Broad substrate specificity ATP-binding cassette transporter ABCG2 (Homo sapiens) (Q9UNQ0 whole entry, looked up): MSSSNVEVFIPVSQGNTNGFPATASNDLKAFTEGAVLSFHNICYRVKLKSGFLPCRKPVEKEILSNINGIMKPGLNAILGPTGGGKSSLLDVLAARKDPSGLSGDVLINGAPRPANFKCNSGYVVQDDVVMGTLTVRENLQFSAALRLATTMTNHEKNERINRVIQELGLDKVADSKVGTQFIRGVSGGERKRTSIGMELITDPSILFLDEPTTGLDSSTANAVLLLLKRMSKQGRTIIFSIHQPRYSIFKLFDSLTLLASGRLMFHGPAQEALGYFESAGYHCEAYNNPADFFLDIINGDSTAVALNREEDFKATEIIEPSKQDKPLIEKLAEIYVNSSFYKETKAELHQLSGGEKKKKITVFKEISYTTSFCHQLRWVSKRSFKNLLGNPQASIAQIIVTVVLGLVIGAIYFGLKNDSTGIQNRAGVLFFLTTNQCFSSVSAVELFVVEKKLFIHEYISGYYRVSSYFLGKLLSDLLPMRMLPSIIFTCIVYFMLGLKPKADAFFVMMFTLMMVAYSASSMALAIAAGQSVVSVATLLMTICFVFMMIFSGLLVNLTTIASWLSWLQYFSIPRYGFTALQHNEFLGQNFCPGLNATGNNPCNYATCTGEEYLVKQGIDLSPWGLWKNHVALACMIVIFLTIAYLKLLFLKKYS
Chain of Cytochrome P450 2C19 (Homo sapiens) (P33261 whole entry, looked up): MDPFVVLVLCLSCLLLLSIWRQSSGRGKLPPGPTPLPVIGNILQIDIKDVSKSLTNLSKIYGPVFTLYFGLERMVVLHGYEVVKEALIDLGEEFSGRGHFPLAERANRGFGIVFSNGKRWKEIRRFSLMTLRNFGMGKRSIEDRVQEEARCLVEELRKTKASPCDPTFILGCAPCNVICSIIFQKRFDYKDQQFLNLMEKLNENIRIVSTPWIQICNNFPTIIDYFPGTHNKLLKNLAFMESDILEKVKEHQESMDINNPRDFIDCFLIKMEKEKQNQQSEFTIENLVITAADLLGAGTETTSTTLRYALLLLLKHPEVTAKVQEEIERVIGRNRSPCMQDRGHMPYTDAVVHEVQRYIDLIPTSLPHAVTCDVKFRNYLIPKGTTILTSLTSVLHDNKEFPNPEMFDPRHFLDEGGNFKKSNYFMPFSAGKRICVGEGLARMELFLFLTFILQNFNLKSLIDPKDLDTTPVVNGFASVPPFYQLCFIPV
Chain of Caspase-3 (Homo sapiens) (P42574 whole entry, looked up): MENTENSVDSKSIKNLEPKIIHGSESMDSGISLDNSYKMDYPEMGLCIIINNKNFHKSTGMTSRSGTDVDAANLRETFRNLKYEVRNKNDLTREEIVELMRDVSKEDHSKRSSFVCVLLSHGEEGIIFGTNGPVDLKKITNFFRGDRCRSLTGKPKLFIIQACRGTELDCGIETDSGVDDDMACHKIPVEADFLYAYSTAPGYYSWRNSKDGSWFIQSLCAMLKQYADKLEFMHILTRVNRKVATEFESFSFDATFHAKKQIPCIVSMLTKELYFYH
Chain of Apoptosis regulator Bcl-2 (Homo sapiens) (P10415 whole entry, looked up): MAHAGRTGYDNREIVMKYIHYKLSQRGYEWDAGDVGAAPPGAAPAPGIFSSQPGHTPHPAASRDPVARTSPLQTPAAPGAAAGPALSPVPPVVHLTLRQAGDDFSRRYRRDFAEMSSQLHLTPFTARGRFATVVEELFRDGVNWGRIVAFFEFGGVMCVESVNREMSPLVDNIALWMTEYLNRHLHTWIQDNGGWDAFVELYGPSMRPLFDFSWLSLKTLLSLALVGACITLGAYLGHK

On to `C[C@]12CC[C@@H]3c4ccc(O)cc4C[C@@H](CCCCCCCCCS(=O)CCCC(F)(F)C(F)(F)F)[C@H]3[C@@H]1CC[C@@H]2O` (some centres undefined), for which the compound was classed as inactive in experiment [1], in experiment [2], in experiment [4], in experiment [6], in [7] and in experiment [12]. The call in experiment [13] and in experiment [14] was inactive. For the same compound, the AC50 was 21.1 µM (active) in experiment [3]; 0.045 µM (active) in experiment [5]; 33.1 µM (active) in [8]; 0.0755 µM (active) in [9]; 50 µM (active) in [10]; 0.0469 µM (active) in experiment [11]. Further, the values for the AC50 in [15], in experiment [16] and in experiment [17] were 29.9 µM (active), 26 µM (active) and 32.6 µM (active), respectively.
With `Cc1nn(C)c(Oc2ccccc2)c1C=NOCc1ccc(C(=O)OC(C)(C)C)cc1`, the AC50 is 3.96 µM (active) in [1]; 1.11 µM (active) in experiment [2]; 1.74 µM (active) in experiment [3]; 0.903 µM (active) in experiment [4]; 22.2 µM (active) in experiment [6]; 4 µM (active) in experiment [8]. For the same compound, the AC50 is 2.53 µM (active) in experiment [9]; 29.9 µM (active) in experiment [10]; 7.02 µM (active) in experiment [11]; 2.35 µM (active) in [14]; 1.68 µM (active) in experiment [15]; 29.2 µM (active) in [16]. Moreover, the AC50 in experiment [17] is 25.7 µM (active). Moreover, the result in experiment [5], in experiment [7], in experiment [12], in [13] and in experiment [18] was inactive.
Regarding `COc1c(Cl)ccc(Cl)c1C(=O)O`, the result in experiment [1], in [2], in experiment [3], in [4], in experiment [5] and in experiment [6] was inactive. Moreover, the outcome in [7], in experiment [8], in experiment [9], in [10], in [11] and in [12] was inactive. Moreover, the compound was called inactive in experiment [13], in [14], in experiment [15], in experiment [16] and in experiment [17].
`CN(C)C(=O)Nc1ccc(Cl)c(Cl)c1`: the AC50 in experiment [1] was 36.4 µM (active); in [8], 50 µM (active); in experiment [14] it was 30 µM (active); in experiment [15], 10.9 µM (active); in experiment [16] it was 28.7 µM (active). Also, the result in [2], in experiment [3], in experiment [4], in [5], in [6] and in [7] was inactive. Further, the compound was called inactive in experiment [9], in experiment [10], in experiment [11], in experiment [12], in [13] and in experiment [17].

One may read the AC50 as the concentration at which the activity in the assay is half-maximal.

The values are drawn from PubChem BioAssay (EPA / NIEHS).
